We go through 15 compounds from PubChem BioAssay (NCATS).

Each structure is given as a SMILES string. Values joined by “and” are separate entries in the source; they are usually repeats but may differ in a detail not shown here. Identical values can stand only once. Results filed as inconclusive are left out. Active and inactive are the calls of the source. Unless noted, the call rests on the fitted dose curve; in most records, active means well fitted curve in the direction sought with a large enough effect; inconclusive means small, poorly fitted or top-dose-only effect, or another doubt; inactive means no such curve, though single readings can be large; an effect the other way counts as inactive or inconclusive.

Test [1] addresses Transient receptor potential cation channel subfamily V member 1 (Homo sapiens) (UniProt Q8NER1). Briefly: HTS Assay for Compounds that Act as Enhancers of the Vanilloid Receptor 1 (AID 488979). Further: 0% is about no effect. An outline of the steps: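 TRPV1-expressing cells loaded with Fluo-8 calcium dye; compounds added and calcium influx read kinetically for 3 min (agonist phase), then capsaicin at EC20 added and read 2 min more for enhancement. Fluorescence ex 480/em 520 nm.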

The target of test [2] is D(1A) dopamine receptor (Homo sapiens) (UniProt P21728). Briefly: HTS Assay for Allosteric Agonists of the Human D1 Dopamine Receptor: Primary Screen for Agonists (AID 488981). Further: 0% is about no effect. The method, boiled down:
(§1)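 Tetracycline-induced HEK293 T-REx cells force-coupled to calcium signalling were incubated overnight at 30 C and dye-loaded at room temperature. Calcium flux over 180 s after compound addition flagged agonists; a further 180 s read after EC20 dopamine flagged potentiators.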

For test [3] the target is unchanged. The experiment in a line: HTS Assay for Allosteric Agonists of the Human D1 Dopamine Receptor: Primary Screen for Potentiators (AID 488982). Further: 0% is about no effect. An outline of the steps: as §1
The target is the same in test [4]. Briefly: HTS Assay for Allosteric Agonists of the Human D1 Dopamine Receptor: Primary Screen for Antagonists (AID 488983).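 Further: calcium flux response to an EC80 dopamine challenge measured with no-wash dye; on the % scale 0 is the no-effect control and ±100 the full control effect; nearly all actives have a fitted effect of over 65% in size.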 The method, boiled down: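 Calcium flux readout, no-wash dye, inducible HEK293 T-REx D1 line (force-coupled). Compound added after 10 s baseline, 180 s kinetic read; then dopamine at EC80, further 180 s read.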
For test [5], the target named is ATPase family AAA domain-containing protein 5 (Homo sapiens) (UniProt Q96QE3). Briefly: Validation screen for small molecules that inhibit ELG1-dependent DNA repair in human embryonic kidney (HEK293T) cells expressing luciferase-tagged ELG1 (AID 493107).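 Further: cells co-treated with the DNA-damaging agent 5-fluorouridine alongside compound; series mostly up to about 46 µM; on the % scale 0 is the no-effect control and ±100 the full control effect; inhibitors lower the ELG1-luciferase luminescence signal; nearly all actives have a fitted effect of over 70% in size.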 The method, boiled down: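 ELG1-luciferase HEK293T reporter; 5-fluorouridine + compound/DMSO, 16 hr, 37 °C, 5% CO2; ONE-Glo 30 min RT; luminescence read, qHTS format.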

The nature of test [6]: Nrf2 qHTS screen for inhibitors: Validation (AID 493153; active means well fitted inhibition curve with a large enough effect in the main read-out, with a control signal flat, not every such curve was filed as active). The settings on record: Potency: luciferase luminescence; viability change: measured here: cytotoxicity max response. The method, boiled down:
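Concentration-response test in A549 ARE_Fluc reporter cells (5% FBS OPTI-MEM), compound exposure 18-24 h at 37°C, 5% CO2. Cell viability measured first by CellTiter-Fluor fluorescence; ARE-driven luciferase luminescence then measured as Nrf2 activity.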
(In general: Quantitative high-throughput screening tests each substance at several concentrations.)

The nature of test [7]: qHTS for Inhibitors of Cell Surface uPA Generation: Validation Assay (AID 493164).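 Further: RAW 264.7 macrophage cells exposed to compound for 18 h; 0% is about no effect.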 The method, boiled down:
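Compounds are titrated over seven points (2.45 nM–38.3 uM final) onto pre-plated RAW 264.7 cells and incubated for 18 h. Retained intracellular ATP, measured with ATP-Lite, indicates blocked lethal factor entry.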

Test [8] addresses Galactokinase (Homo sapiens) (UniProt P51570). The experiment in a line: qHTS Validation Assay for Inhibitors of Human Galactokinase (GALK) (AID 493189). Further: 0% is about no effect. The method, boiled down: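 Enzyme activity is inferred from ATP consumption: human GALK phosphorylates galactose (100 uM) using 35 uM ATP for 1 h at room temperature, and luciferase-based Kinase-Glo Plus reports unconsumed ATP.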

The nature of test [9]: Validation screen for small molecules that induce DNA re-replication in SW480 colon adenocarcinoma cells (AID 504364). Further: 0% is about no effect. The method, boiled down: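 Read-out: total Hoechst intensity of nuclei by fluorescence scanning imager; hits raise the fraction of nuclei with elevated DNA content. Cells received compound for 48 hr at 37 C before a 40 min stain.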
The target in test [10] is Peptidyl-prolyl cis-trans isomerase NIMA-interacting 1 (Homo sapiens) (UniProt Q13526). The experiment in a line: qHTS Validation Assay to Find Inhibitors of Pin1 (AID 504536; active means well fitted inhibition curve with a large enough effect in the polarisation, with a control signal flat, not every such curve was filed as active; the % refers to the polarisation;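 further: 0% = full Pin1 enzyme wells and -100% = no-enzyme wells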). An outline of the steps: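 Fluorescence polarization competition: compounds (titration) displace HiFluor-488-labeled Pin1-1b peptide from Pin1 (0.3 uM final) in pH 7.5 HEPES buffer with DTT, 10 min at room temperature; %Activity normalized to no-enzyme wells, curves fitted.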

Test [11] deals with Phosphoglycerate kinase, glycosomal (Trypanosoma brucei brucei) (UniProt P07378). The experiment in a line: qHTS Validation Assay to Find Inhibitors of Phosphoglycerate Kinase (AID 504547).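 Further: control wells lack PGK and mark full inhibition.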 The method, boiled down: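 In TEA buffer (100mM, pH 7.6) containing 5mM MgCl2 and 0.01% Tween-20, the GAPDH-coupled PGK reaction proceeded for 60 minutes at room temperature before a single luminescence reading using Kinase-Glo Plus.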

Test [12] is described as follows: qHTS for Inhibitors of ATXN expression: Validation of Cytotoxic Assay (AID 588349). Further: on the % scale 0 is the no-effect control and ±100 the full control effect. An outline of the steps:
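Cytotoxicity counter-screen: HEK293 cells exposed to compound titrations, 72 hr, 37 degrees C. Read-out is intracellular ATP (CellTiter Glo luminescence) as a viability measure.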

Test [13] concerns the target Thyrotropin receptor (Homo sapiens) (UniProt P16473). The experiment in a line: qHTS Assay for Antagonists of the Thyroid Stimulating Hormone Receptor (AID 488980). Further: series mostly up to about 58 µM; 0% is about no effect. The method, boiled down:
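Inhibition of TSH-stimulated cAMP accumulation was quantified by homogeneous time-resolved FRET in TSHR-transfected HEK293 cells. Agonist: TSH, 4 nM final (EC80).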

In test [14] the target is Thyrotropin-releasing hormone receptor (Homo sapiens) (UniProt P34981). The experiment in a line: qHTS for Small Molecule Agonists and Allosteric Enhancers of Human TRH Receptor: Validation Screen for Agonists (AID 493127;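 active means calcium activation more than 3 SD above the typical response in the agonist read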;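 further: intracellular calcium rise by fluo-8 fluorescence before TRH EC20 addition; 0% is about no effect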). The settings on record: TRH receptor agonist cell assay; at 2 µM; stronger effect = higher value. An outline of the steps:
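Read-out: intracellular calcium release measured kinetically by FDSS (fluo-8, ex 480/em 530 nm), 1 reading/s after a 10-cycle baseline. TRHR cells, 2000/well, cultured 18 h at 33.5C, dye-loaded at room temp. Compound-evoked positive calcium signal flags agonists.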

In test [15] the target is Ubiquitin carboxyl-terminal hydrolase 1 (Homo sapiens) (UniProt O94782). The experiment in a line: Inhibitors of USP1/UAF1: Pilot qHTS (AID 504865).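 Further: rhodamine fluorescence freed from ubiquitin-rhodamine substrate followed over time; top concentration of the series differs between compounds; on the % scale 0 is the no-effect control and ±100 the full control effect; nearly all actives have a fitted effect of over 35% in size.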 The method, boiled down: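 Enzyme-free wells gave the negative control, while test wells held 1nM USP1/UAF1 preincubated with compound for 15 min at room temperature. Ub-Rho at 150nM final started the reaction, and fluorescence at 480/540 nm was recorded kinetically.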

In test [16] the target is phosphoglycerate mutase (Leishmania major) (UniProt Q4Q090). The experiment in a line: qHTS Validation Assay to Find Inhibitors of Phosphoglycerate Mutase (AID 504548). Further: series mostly up to about 58 µM; on the % scale 0 is the no-effect control and ±100 the full control effect. An outline of the steps: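 Lm PGAM at 1.25 nM final with substrate in 100 mM TEA pH 7.6, 5 mM MgCl2, 0.01% Tween-20; 45 min at room temperature. Kinase-GloPlus added, 10 min, end-point luminescence read.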

Test [17] addresses ATP-dependent 6-phosphofructokinase (Trypanosoma brucei brucei) (UniProt O15648). Briefly: qHTS Assay to Find Inhibitors of T. brucei phosphofructokinase: hit validation (AID 492961).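 Further: luminescence reports ADP formed as PFK phosphorylates fructose-6-phosphate with ATP; series mostly up to about 51 µM; on the % scale 0 is the no-effect control and ±100 the full control effect.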 An outline of the steps:
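PFK 1.25 nM, F6P 0.5 mM, ATP 0.1 mM, MgCl2 5 mM, 0.1 M TEA pH 8.0, Tween20 0.01%, BSA 0.1%; 45 min RT. ADP-Glo two-step detection, luminescence. qHTS titration; curve fitting with curve-class categorization.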

Test [18] can be described thus: Validation screen for small molecules that induce genotoxicity in human embryonic kidney (HEK293T) cells expressing luciferase-tagged ELG1 (AID 493106). Further: 0% is about no effect. An outline of the steps:
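qHTS format; 2,000 HEK293T ELG1-luc cells/well; 23 nL compound via pin tool; 16 hr, 37 °C/5% CO2; ONE-Glo, 30 min RT; luminescence read.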

Chain of Galactokinase (Homo sapiens) (P51570 whole entry, looked up): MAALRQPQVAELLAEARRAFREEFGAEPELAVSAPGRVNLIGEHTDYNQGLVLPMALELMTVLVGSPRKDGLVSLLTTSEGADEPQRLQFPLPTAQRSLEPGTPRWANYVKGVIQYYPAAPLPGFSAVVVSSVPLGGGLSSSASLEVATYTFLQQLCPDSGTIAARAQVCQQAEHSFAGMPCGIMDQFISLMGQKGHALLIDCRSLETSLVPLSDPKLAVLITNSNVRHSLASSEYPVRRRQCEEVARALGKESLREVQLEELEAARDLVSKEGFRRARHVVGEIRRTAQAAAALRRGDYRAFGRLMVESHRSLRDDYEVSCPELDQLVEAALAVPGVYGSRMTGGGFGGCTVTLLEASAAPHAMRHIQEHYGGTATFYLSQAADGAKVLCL
Chain of ATP-dependent 6-phosphofructokinase (Trypanosoma brucei brucei) (O15648 whole entry, looked up): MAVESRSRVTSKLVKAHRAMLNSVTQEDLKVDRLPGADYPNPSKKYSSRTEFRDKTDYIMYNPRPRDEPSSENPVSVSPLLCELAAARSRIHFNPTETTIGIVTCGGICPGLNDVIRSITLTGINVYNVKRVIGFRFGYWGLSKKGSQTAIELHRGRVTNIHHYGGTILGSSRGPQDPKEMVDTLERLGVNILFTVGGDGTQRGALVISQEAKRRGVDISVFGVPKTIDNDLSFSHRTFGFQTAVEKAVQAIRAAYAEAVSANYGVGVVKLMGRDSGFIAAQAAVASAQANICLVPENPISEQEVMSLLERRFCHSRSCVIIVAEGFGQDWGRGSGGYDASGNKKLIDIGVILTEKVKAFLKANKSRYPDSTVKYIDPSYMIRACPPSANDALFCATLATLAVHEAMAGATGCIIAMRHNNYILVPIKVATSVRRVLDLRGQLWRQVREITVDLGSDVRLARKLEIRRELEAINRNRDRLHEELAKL
Chain of Phosphoglycerate kinase, glycosomal (Trypanosoma brucei brucei) (P07378 whole entry, looked up): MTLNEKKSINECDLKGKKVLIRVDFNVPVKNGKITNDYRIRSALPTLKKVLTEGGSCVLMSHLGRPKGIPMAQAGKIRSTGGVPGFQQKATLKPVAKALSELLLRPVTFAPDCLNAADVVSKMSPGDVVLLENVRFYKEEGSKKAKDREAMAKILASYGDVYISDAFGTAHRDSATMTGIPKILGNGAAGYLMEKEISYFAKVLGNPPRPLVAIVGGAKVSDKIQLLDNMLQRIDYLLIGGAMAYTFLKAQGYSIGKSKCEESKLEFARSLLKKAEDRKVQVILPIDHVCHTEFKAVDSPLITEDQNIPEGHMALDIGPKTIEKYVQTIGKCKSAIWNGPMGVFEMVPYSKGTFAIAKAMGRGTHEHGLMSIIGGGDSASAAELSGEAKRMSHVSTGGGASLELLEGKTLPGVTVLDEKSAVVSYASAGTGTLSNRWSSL
Chain of Thyrotropin-releasing hormone receptor (Homo sapiens) (P34981 whole entry, looked up): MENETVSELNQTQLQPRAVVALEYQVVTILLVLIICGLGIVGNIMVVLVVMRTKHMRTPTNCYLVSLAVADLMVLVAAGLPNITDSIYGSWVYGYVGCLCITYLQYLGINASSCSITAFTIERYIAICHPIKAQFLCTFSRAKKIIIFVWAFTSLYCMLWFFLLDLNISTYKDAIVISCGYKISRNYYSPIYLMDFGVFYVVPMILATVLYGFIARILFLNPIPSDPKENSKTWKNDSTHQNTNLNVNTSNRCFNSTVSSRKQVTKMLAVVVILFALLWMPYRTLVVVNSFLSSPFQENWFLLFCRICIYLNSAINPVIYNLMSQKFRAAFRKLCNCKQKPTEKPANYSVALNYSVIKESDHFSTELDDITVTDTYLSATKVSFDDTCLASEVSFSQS
Chain of Transient receptor potential cation channel subfamily V member 1 (Homo sapiens) (Q8NER1 whole entry, looked up): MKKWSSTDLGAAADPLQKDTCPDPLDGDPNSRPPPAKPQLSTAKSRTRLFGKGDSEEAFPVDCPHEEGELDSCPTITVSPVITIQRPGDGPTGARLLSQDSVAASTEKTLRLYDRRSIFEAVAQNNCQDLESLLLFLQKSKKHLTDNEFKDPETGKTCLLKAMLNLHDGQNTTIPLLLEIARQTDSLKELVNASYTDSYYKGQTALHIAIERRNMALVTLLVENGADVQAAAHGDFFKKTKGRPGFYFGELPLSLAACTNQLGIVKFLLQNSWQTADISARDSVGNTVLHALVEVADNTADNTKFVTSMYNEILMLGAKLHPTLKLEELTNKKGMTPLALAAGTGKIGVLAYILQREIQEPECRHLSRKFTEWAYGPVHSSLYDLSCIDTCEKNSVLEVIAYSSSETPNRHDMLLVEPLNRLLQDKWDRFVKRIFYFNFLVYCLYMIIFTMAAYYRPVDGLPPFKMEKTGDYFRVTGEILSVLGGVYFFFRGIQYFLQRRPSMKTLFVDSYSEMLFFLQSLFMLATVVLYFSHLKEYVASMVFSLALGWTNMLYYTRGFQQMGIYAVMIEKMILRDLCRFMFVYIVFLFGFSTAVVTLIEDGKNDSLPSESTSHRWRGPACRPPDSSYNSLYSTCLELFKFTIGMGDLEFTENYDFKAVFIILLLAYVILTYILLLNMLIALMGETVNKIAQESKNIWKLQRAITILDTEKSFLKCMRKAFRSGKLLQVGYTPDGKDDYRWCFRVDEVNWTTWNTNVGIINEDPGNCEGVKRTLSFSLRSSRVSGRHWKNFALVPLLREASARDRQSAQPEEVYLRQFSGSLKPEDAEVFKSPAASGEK
Chain of phosphoglycerate mutase (Leishmania major) (Q4Q090 1-553): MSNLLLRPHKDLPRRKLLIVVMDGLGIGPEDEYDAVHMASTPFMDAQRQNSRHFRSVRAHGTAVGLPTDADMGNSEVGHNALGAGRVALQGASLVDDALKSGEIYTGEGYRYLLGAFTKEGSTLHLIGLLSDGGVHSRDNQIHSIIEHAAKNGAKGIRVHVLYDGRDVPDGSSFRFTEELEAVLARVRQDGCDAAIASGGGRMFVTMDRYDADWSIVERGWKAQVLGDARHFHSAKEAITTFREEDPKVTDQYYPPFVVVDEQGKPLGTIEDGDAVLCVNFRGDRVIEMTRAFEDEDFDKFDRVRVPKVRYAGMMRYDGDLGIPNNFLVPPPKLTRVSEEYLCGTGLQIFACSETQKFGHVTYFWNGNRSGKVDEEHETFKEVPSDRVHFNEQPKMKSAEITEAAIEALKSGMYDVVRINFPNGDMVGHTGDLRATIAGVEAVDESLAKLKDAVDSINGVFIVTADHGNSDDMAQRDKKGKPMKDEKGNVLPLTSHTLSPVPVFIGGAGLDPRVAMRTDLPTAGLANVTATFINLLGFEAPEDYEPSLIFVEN
Chain of D(1A) dopamine receptor (Homo sapiens) (P21728 whole entry, looked up): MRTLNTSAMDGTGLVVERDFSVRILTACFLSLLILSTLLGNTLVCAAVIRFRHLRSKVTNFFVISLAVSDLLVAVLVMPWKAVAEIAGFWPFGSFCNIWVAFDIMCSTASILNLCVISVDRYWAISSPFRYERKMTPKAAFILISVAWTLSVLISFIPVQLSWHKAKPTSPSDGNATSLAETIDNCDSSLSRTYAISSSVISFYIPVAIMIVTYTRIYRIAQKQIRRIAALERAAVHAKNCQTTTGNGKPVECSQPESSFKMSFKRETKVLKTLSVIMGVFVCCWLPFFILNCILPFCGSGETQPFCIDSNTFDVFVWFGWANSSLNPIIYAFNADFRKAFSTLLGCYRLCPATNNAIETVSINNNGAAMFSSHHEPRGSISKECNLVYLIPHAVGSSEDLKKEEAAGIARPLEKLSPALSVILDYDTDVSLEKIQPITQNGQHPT
Chain of Peptidyl-prolyl cis-trans isomerase NIMA-interacting 1 (Homo sapiens) (Q13526 whole entry, looked up): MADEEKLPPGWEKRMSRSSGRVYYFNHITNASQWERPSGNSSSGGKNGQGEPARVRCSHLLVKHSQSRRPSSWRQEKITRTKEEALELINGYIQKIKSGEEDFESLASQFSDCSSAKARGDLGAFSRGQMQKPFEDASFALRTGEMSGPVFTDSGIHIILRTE
Chain of Thyrotropin receptor (Homo sapiens) (P16473 whole entry, looked up): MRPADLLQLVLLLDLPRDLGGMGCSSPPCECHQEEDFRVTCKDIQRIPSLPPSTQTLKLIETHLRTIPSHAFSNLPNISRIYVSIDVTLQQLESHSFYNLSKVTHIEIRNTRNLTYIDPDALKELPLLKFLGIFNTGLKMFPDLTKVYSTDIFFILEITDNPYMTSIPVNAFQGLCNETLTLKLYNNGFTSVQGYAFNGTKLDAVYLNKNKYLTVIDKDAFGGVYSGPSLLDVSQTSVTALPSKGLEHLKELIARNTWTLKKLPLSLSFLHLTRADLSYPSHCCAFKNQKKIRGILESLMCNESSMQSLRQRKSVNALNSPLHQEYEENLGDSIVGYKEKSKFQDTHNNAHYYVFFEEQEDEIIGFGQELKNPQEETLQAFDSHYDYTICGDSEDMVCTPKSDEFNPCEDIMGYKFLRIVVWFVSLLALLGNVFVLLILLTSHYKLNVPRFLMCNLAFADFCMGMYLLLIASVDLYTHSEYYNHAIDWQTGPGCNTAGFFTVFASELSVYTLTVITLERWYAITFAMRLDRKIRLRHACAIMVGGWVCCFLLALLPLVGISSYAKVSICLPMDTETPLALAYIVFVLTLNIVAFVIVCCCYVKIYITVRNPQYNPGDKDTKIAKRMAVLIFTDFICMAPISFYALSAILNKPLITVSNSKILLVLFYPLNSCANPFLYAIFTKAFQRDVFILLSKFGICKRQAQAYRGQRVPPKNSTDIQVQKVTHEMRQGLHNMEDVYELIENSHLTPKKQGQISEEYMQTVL

With `CN1C2CCC1CC(OC(=O)C(CO)c1ccccc1)C2` (configuration not stated), the result in test [1], in test [7] and in [12] was inactive. The Potency result in test [2], in test [3], in test [4], in test [5], in test [6] and in test [8] was “inactive” each time. Also, the Potency result in test [9], in [10] and in test [11] was “inactive” throughout. The viability change in test [6] was 0.769% and 1.89%.

For the compound `Cn1c(=O)c2[nH]cnc2n(C)c1=O`, the result in test [1], in test [13], in [7] and in test [12] was inactive. Besides, the Potency entry in test [3], in [4], in test [5], in [6], in test [8] and in test [9] was “inactive” each time. Besides, the Potency entry in [10] and in test [11] was “inactive” each time. Besides, the activation in test [14] is 0.688% (inactive). Besides, in test [6], the viability change stood at 0.231%.

In the case of `O=C(C1CCCCC1)N1CC(=O)N2CCc3ccccc3C2C1` (configuration not stated), the result in test [1], in test [7] and in test [12] was inactive. In addition, the Potency entry in test [2], in [3], in test [4], in test [5], in test [8] and in test [9] was “inactive” each time. The Potency entry in test [10] and in test [15] was “inactive” in each case. In addition, in test [14], the activation is 0.312% (inactive).

As for `O=c1[nH]cc(F)c(=O)[nH]1`, the result in test [1], in test [13], in [7], in test [16] and in test [12] was inactive. Besides, the Potency result in [3], in test [4], in test [5], in test [8], in test [9] and in [10] was “inactive” each time. In addition, the Potency result in test [15] was “inactive”. Further, the activation in test [14] was 0.812% (inactive).

As for `Cc1cn([C@H]2C[C@H](N=[N+]=[N-])[C@@H](CO)O2)c(=O)[nH]c1=O`, the Potency result in [2], in test [3], in test [4], in test [17], in test [5] and in test [6] was “inactive” each time. Further, the Potency result in [11] and in test [15] was “inactive” in each case. In addition, the viability change in test [6] turned out to be 8.03%. The outcome in test [7] and in test [12] was inactive.

Regarding `CN1CCC(=C2c3ccccc3C=Cc3ccccc32)CC1`, the compound was called inactive in test [13], in [7] and in [12]. The Potency entry in [3], in test [5], in [6], in [8], in [9] and in [10] was “inactive” in each case. Besides, the Potency result in test [11] and in test [15] was “inactive” each time. Moreover, the viability change in test [6] was found to be 17%.

Consider `NS(=O)(=O)c1cc2c(cc1Cl)NCNS2(=O)=O`, for which the outcome in test [1], in test [13], in test [7], in test [16] and in test [12] was inactive. For the same compound, the Potency entry in test [3], in test [4], in test [18], in [6], in [8] and in test [9] was “inactive” each time. In addition, the Potency result in [10], in [11] and in test [15] was “inactive” each time. Also, the activation in [14] was 0.938% (inactive). Further, the viability change in test [6] is -1.09%.

For `Cn1c(=O)c2c(ncn2C)n(C)c1=O`, the outcome in test [1], in test [7] and in [12] was inactive. Also, the Potency result in test [2], in test [3], in [4], in test [18], in test [5] and in test [6] was “inactive” each time. The Potency entry in test [9], in [10] and in [15] was “inactive” in each case. Further, the viability change in test [6] was -2.67%.

As for `O=C1N(c2ccccc2)c2ccccc2C1(Cc1ccncc1)Cc1ccncc1`, the outcome in test [1], in test [7] and in test [12] was inactive. In addition, the Potency result in test [3], in test [4], in test [17], in test [18], in test [5] and in test [6] was “inactive” throughout. For the same compound, the Potency entry in test [8], in test [9], in [10] and in test [15] was “inactive” each time. The activation in [14] was 1.31% (inactive). Also, the viability change in test [6] was 10.1%.

Turning to `O=c1c(O)c(-c2ccc(O)c(O)c2)oc2cc(O)cc(O)c12`, the outcome in test [1], in [13], in test [7], in test [16] and in [12] was inactive. The Potency entry in [17], in test [18], in [6], in [8] and in [9] was “inactive” in each case. In addition, the activation in test [14] is 0.938% (inactive). The viability change in test [6] was -9.26%.

Consider `COc1ccc(CCN(C)CCCC(C#N)(c2ccc(OC)c(OC)c2)C(C)C)cc1OC` (configuration not stated), for which the result in test [13] and in test [7] was inactive. The Potency result in [3], in [4], in test [10] and in [11] was “inactive” each time. Further, in test [14], the activation is 7.06% (inactive).

With `CN(C)CCOC(c1ccccc1)c1ccccc1`, the outcome in [1], in test [13], in test [7], in test [16] and in [12] was inactive. The Potency entry in test [3], in test [4], in [5], in test [6], in test [8] and in test [9] was “inactive” throughout. The Potency result in test [10] is “inactive”. For the same compound, the activation in [14] is -3.31% (inactive). Further, the viability change in [6] came out at 2.71%.

Take `CN1CCN(C2=Nc3cc(Cl)ccc3Nc3ccccc32)CC1`: the call in [13], in test [7] and in [16] was inactive. Moreover, the Potency entry in test [18], in test [6], in test [8], in test [9], in test [10] and in test [11] was “inactive” in each case. The Potency entry in test [15] is “inactive”. Further, the activation in [14] is 3.31% (inactive). In addition, in [6], the viability change is -10.5%.

With `CN(C)C(=N)N=C(N)N`, in test [17], the Potency result is “inactive”.

`CC(=O)OCC(CCn1cnc2cnc(N)nc21)COC(C)=O`: the Potency result in test [17] and in [15] was “inactive” each time.
